According to PubChem BioAssay AID1745850 (National Center for Advancing Translational Sciences (NCATS), 2022):
About 260 (12%) of roughly 2,100 compounds were called active. Another 58% or so got no clear call; they are omitted. This is one part of the list. A number with no mark means an inactive call. The call rests on the fitted dose curve; in most records, active means well fitted cell-killing curve with a large enough effect; inconclusive means small, poorly fitted or top-dose-only effect, or effect the other way; inactive means flat fitted curve, though single readings scatter.

Assay: Viability Counterscreen for Confirmatory qHTS for Inhibitors of ATXN expression; further: nearly all actives have a fitted effect of over 50% in size
Details: HEK-293 ATXN2-luc cells viability, CellTiter-Fluor, 24 h; activity change, negative = cytotoxicity: at the top concentration
Procedure, shortened: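 Cells with an ATXN2-luciferase reporter were dosed in a dilution series for 24 h at 37 degrees C. Viability was read first with Gly-Phe-AFC at 25 uM final (fluorescence, ex 405/em 540), then SteadyGlo luminescence. Medium-only wells defined 100% inhibition.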
Potency means the concentration at half of the fitted maximal effect.

SMILES | activity change, negative = cytotoxicity | Potency
N#C/C(=C\c1ccc([N+](=O)[O-])o1)c1nc2ccccc2[nH]1 |  | 7.94 µM (active)
COc1ccc(N=Cc2cc3c(cc2O)OC(N)=C(C#N)C3c2ccccc2)cc1 (configuration not stated) | -26.4% | 
N#Cc1c(Oc2ccc3ccccc3c2)sc(C(=O)c2ccccc2)c1N | -25.3% [at 57.5 µM] | 
CO[C@@]12[C@@H]3N[C@@H]3CN1C1=C(C(=O)C(N)=C(C)C1=O)[C@@H]2COC(N)=O | 9.55% | 
C=CCn1cnc2c(c1=O)c1nc3ccccc3nc1n2/N=C/c1cc(OC)c(OC)c(OC)c1 |  | 20 µM (active)
Cc1ccc2[nH]c(O)c(N=NC(=O)C3CC3c3ccccc3)c2c1Br (configuration not stated) | -17.7% | 
COc1ccc(OC)c(NC(=O)CSc2nnnn2-c2ccc3c(c2)OCO3)c1 | -28.3% [at 57.5 µM] | 
CC1CCN(Cc2c(C(=O)N/N=C/c3cc(Cl)ccc3O)nnn2-c2nonc2N)CC1 | -9.41% | 
Cn1cccc1/C=N/N1CCN(Cc2ccccc2Cl)CC1 | -17.9% [at 57.5 µM] | 
CC(C)COCc1ccc(O)c2ncccc12 | -28.8% | 
COc1cc(/C=C2\SC(=O)N(CC(=O)Nc3ccccc3F)C2=O)cc(Cl)c1O | 6.65% | 
COc1ccc(C)cc1Nc1nc(C)nc2sc(C)cc12 | -13.3% | 
CC(C)(C)c1ccc(CC(=O)N2CCC2(C)C(=O)Nc2cnc3ccccc3c2)cc1 (configuration not stated) | -23.1% | 
Cc1cc(C)c2c(CC(=O)Nc3ccc(Cl)cn3)coc2c1 | -4.58% | 
CC1CC2(C)Oc3ccccc3CC2C(C)C1CNCCCN(C)C (configuration not stated) |  | 25.1 µM (active)
Cc1cc(C)nc(NNS(=O)(=O)c2ccc(F)c(Cl)c2)n1 | -5.02% | 
Cc1cccc(NC(=O)CCC(=O)N/N=C/c2ccc(O)cc2O)c1 | -20.9% | 
O=C1CCCC(O)=C1C=NCc1ccccc1 | 2.46% | 
O=C(CCN1C(=O)C2CC=CCC2C1=O)Nc1nc(-c2ccc(F)c(F)c2)cs1 (configuration not stated) | -16.4% [at 57.5 µM] | 
CC(C)Nc1nc(-c2ccccn2)nc(-c2ccccc2)c1C#N | -20.8% [at 57.5 µM] | 
Cc1cc(Nc2cccc([N+](=O)[O-])c2)n2c(nc3ccccc32)c1C#N |  | 5.01 µM (active)
CCN(CC)c1nc(-c2ccccn2)nc(-c2ccccc2)c1C#N |  | 8.91 µM (active)
CCCCC(=O)N(CCOC)c1nnc(-c2ccccc2C)s1 | -13.5% [at 57.5 µM] | 

SMILES | activity change, negative = cytotoxicity | Potency
CC(C)N(Cc1ccccc1)C(=O)/C=C/c1ccccc1[N+](=O)[O-] | -23.4% [at 57.5 µM] | 
COc1ccc(-c2sc3ccc(OC)cc3c2-c2ccc(O)cc2)cc1 | -24.2% | 
Cc1nc(SCc2ccc(C(=O)O)cc2)nc2c1CCCC2 | -2.72% | 
COCCCn1c(N)c(-c2nc3ccccc3n2C)c2nc3ccccc3nc21 | -3.25% [at 57.5 µM] | 
O=C(NC(c1ccccc1)c1c(O)ccc2ccccc12)c1ccccc1Cl (configuration not stated) | -20.7% | 
Cc1ccc(SC2=C(Sc3ccc(C)cc3)C(=O)c3ccccc3C2=O)cc1 | -12.3% [at 57.5 µM] | 
COCCNc1nc(-c2cc(C)n(CCc3ccc(OC)cc3)c2C)cs1 | -24.1% [at 57.5 µM] | 
Cc1c(N/N=C(\C#N)C(=O)c2ccccc2)c(=O)n(-c2ccccc2)n1C |  | 12.6 µM (active)
CCOC(=O)c1c2ccc(OCC(=O)N/N=C/c3ccc(C)cc3)cc2n2ccccc12 | -23% [at 57.5 µM] | 
Cc1cc(C2=NNC(=NC3CC3)SC2)c(C)n1-c1ccccc1F | -26.7% | 
CCC(=O)OCCNc1cc(Sc2nc3ccccc3[nH]2)c2nonc2c1[N+](=O)[O-] |  | 3.16 µM (active)
O=C(CSc1nnnn1-c1ccccc1)Nc1nsc(-c2ccccc2)n1 | -13.5% [at 57.5 µM] | 
COc1cc(-c2ccc3sc(-c4ccsc4)c(C#CCO)c3c2)cc(OC)c1OC |  | 22.4 µM (active)
CCOC(=O)N(C)c1c(CC)nc2c(OCc3ccccc3OC)cccn12 | -4.2% [at 57.5 µM] | 
O=C(N/N=C/c1c(O)n(Cc2ccccc2)c(=O)c2ccccc12)c1cccnc1 | 9.53% [at 57.5 µM] | 
Nc1c(C(=O)NCc2ccccc2)c2nc3ccccc3nc2n1-c1ccc2c(c1)OCO2 | -23.9% | 
NC(=O)c1c(NC(=O)c2ccc(S(=O)(=O)N3CCOCC3)cc2)sc2c1CCCCC2 | -15.9% | 
CCC(=O)NC(c1ccc(C)cc1)c1cc([N+](=O)[O-])c2cccnc2c1O (configuration not stated) |  | 22.4 µM (active)
Cc1cc(NCc2ccccn2)n2nc(C)c(-c3ccc(Cl)cc3)c2n1 |  | 14.1 µM (active)
CC(SC(C)C(=O)NN=Cc1cccc(Cl)c1)C(=O)NN=Cc1cccc(Cl)c1 (configuration not stated) | -28.8% | 
Cc1cc(NC(c2cccnc2)c2ccc3cccnc3c2O)no1 (configuration not stated) |  | 8.91 µM (active)
Cc1ccc2nc(SCc3ccc([N+](=O)[O-])cc3)[nH]c2c1 | -12.6% | 
Cc1cc(Br)ccc1NC(=O)c1cnc(N2CCN(c3ccccn3)CC2)c2ccccc12 | -16.2% | 

SMILES | activity change, negative = cytotoxicity | Potency
O=C(N/N=C/c1cc(Br)cc(Br)c1O)c1cccc(N2CCCC2=O)c1 | 14.3% | 
CCOC(=O)C(C(C)=O)c1c(Br)c(O)c(O)c2c(C(=O)c3ccc(C)cc3)coc12 (configuration not stated) |  | 15.8 µM (active)
COc1ccccc1NS(=O)(=O)c1cccc(C(=O)N/N=C/c2ccc([N+](=O)[O-])o2)c1 |  | 15.8 µM (active)
O=C(NC(c1ccc(Cl)cc1)c1cc(Cl)c2cccnc2c1O)c1cccnc1 (configuration not stated) |  | 12.6 µM (active)
CCC(C)(C)c1ccc(OCCCC[n+]2ccc(C)cc2)c(C(C)(C)CC)c1 | -23.1% | 
O=C(NNCc1ccccc1)c1ccccc1 | -14.6% [at 57.5 µM] | 
CCc1nc2c(OCCOc3ccc(F)cc3)cccn2c1N(C)C(=O)c1ccco1 | -9.27% [at 57.5 µM] | 
Cc1cnc(NC(=O)C2CC(=O)N(c3cccc(Cl)c3)C2)s1 (configuration not stated) | -21% | 
Cn1c(=O)c2cc(NC(=O)Nc3cccnc3)ccc2n1Cc1ccc(Cl)cc1 | -14.8% [at 57.5 µM] | 
NC1=NC[C@H](Cc2ccccc2)N1CCCCC1CCCCC1 | -14.5% | 
CCOC(=O)Cn1cc(C(=O)c2ccco2)c2ccccc21 | -8.35% | 
Cc1cccc(/C=N/NC(=O)c2c(-c3ccccc3)noc2C)c1O | -17.6% | 
CCC(=O)c1ccc(OCC(O)CN(CCc2ccccc2)Cc2ccccc2)cc1 (configuration not stated) | -22.7% | 
NC(=O)CC(NC(=O)Cc1ccc(Br)cc1)c1ccc(NC2CCCC2)c([N+](=O)[O-])c1 (configuration not stated) | -17.4% | 
Cc1cc(C)cc(NC(=O)/C(C#N)=C/c2cn(CC(=O)NCc3ccco3)c3ccccc23)c1 | -17.7% | 
O=C(Cn1cnc([N+](=O)[O-])c1)Nc1cc(Oc2ccc(Cl)cc2Cl)cc([N+](=O)[O-])c1 |  | 3.16 µM (active)
Cc1c(C(=O)N/N=C/c2c(O)ccc3ccccc23)nnn1-c1nonc1N | -20.6% | 
Cc1cc(N2CCN(c3nc(-c4ccccc4)cs3)CC2)c2ccccc2n1 | -13.9% | 
Cc1ccc(SC2=C(N(C)C)C(=O)c3ccccc3C2=O)cc1 | -9.87% [at 57.5 µM] | 
O=C(Nc1ccc(N2CCOCC2)c(Cl)c1)c1c(F)c(F)c(F)c(F)c1F | -11% | 
CCOC(=O)[C@H]1[C@H]2COc3ccc(OC)cc3[C@@H]2N2C(=O)c3cc(OC)c(OC)cc3NC(=O)[C@@]12C | -13% | 
